The source of these data is PubChem BioAssay (EPA / NIEHS).

Molecules are shown by their SMILES. A structure can be active in one record and inactive in another. Calls of active or inactive are those of the source. Rule for the calls: active = hit-call score of the fitted dose curve at least 0.9, where 1 is the maximum; inactive = score below 0.9.

The target of this experiment is Heat shock factor protein 1 (Homo sapiens) (UniProt Q00613). The experiment can be described thus: ATG_HSE_CIS: Attagene CIS-FACTORIAL HepG2 Assay for human Heat Shock Transcription Factor 1 (HSE) (AID 2282953). To be noted: HepG2 HSE cis-reporter, Attagene RNA transcription; actives raise or lower the signal. The procedure: ATG_CIS is a cell-based, multiplexed-readout assay that uses HepG2, a human liver cell line, with measurements taken at 24 hours after chemical dosing in a 24-well plate.ATG_HSE_CIS is one of 52 assay component(s) measured or calculated from the ATG_CIS assay. It is designed to make measurements of mRNA induction, a form of inducible reporter, as detected with fluorescence intensity signals by Reverse transcription polymerase chain reaction (RT-PCR) and Capillary electrophoresis technology.Data from the assay component ATG_HSE_CIS was analyzed into 1 assay endpoint. This assay endpoint, ATG_HSE_CIS, was analyzed with bidirectional fitting relative to DMSO as the negative control and baseline of activity. Using a type of inducible reporter, measures of mRNA for gain or loss-of-signal activity can be used to understand the reporter gene at the transcription factor-level as they relate to the gene HSF1. Furthermore, this assay endpoint can be referred to as a primary readout, because this assay has produced multiple assay endpoints where this one serves a reporter gene function. To generalize the intended target to other relatable targets, this assay endpoint is annotated to the dna binding intended target family, where the subfamily is heat shock protein.
Sequence of Heat shock factor protein 1 (Homo sapiens) (Q00613 whole entry, looked up): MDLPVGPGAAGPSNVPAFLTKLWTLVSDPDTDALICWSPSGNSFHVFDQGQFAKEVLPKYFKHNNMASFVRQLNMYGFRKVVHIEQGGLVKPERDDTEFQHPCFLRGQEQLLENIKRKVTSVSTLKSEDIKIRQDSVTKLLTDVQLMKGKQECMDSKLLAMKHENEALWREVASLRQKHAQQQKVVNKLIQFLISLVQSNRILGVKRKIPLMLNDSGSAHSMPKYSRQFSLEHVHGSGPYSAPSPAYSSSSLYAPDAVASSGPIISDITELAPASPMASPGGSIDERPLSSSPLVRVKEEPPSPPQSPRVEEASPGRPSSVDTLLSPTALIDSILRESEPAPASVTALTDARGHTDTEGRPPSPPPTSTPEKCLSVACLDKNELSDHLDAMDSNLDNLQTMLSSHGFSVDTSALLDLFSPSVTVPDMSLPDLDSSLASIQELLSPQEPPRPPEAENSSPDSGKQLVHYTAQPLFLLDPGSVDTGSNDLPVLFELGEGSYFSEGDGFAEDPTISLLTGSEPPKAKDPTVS
Human liver HepG2 cells are transiently transfected with multiple reporter transcription units (MRTUs) in 6-well plates using FuGene 6 reagent (Roche; 3 ml FuGene/1 mg DNA). The MRTU constructs are regulated by a cis-regulating element (promoter). […] A major difference between the CIS and TRANS system is that in CIS activities of endogenous TFs are measured, whereas the TRANS assay evaluates changes in activities of exogenous, chimeric NR-Gal4 proteins. […] At the end of 24 hour incubation, total RNA was isolated using TriZol reagent (Invitrogen). The isolated RNA is then reverse-transcribed using oligo(dT) primer and Mo-MLV reverse transcriptase (Invitrogen) with DNAse I (Ambion) treatment for 30 min. The one-tenth of the produced cDNA was amplified by PCR using Taq DNA polymerase (Invitrogen) and two reporter sequence-specific primers. The PCR products were fluorescently labeled by primer extension with 6-arboxyfluorescein (6-FAM) 5'-labeled reporter sequence-specific primer (2 min at 95 C, 20 s at 68 C and 10 min at 72 C) and these products were digested with 5U of HpaI (New England Biolabs) for 2h at 37 C. The fragments were purified using Qiaquick PCR columns (Qiagen), analyzed on an ABI 3130xL genetic analyzer (Applied Biosystems) with peak positions identified by using a set of X-rhodamine (ROX)-labeled MapMarker1000 molecular weight standards (BioVentures). The raw capillary electrophoresis data was processed using Attagraph software (Attagene).
Take `ClC1=C(Cl)[C@]2(Cl)[C@@H]3[C@@H](Cl)[C@@H](Cl)C[C@@H]3[C@@]1(Cl)C2(Cl)Cl`: the result was inactive.
For orientation: AC50 means the concentration giving half of the maximal activity seen. For `CC(C)(c1ccccc1)c1ccc(O)c(C(C)(C)c2ccccc2)c1`, the half-maximal activity concentration (AC50) was 17.9 µM (active).
With `CC(C)(OO)c1ccccc1`, the outcome was inactive.
With `CC(C)(c1ccc(OCC2CO2)cc1)c1ccc(OCC2CO2)cc1` (stereo unspecified), the concentration at half-maximal activity (AC50) is 60.5 µM (active).
In the case of `N#CN=C(N)N`, the result was inactive.
On the same count and under the same terms, to `C=CC(=O)OCCCCCC(C)C` belongs “inactive”; to `COC(=O)Cc1ccccc1`, “inactive”; to `Cc1ccccc1N`, “inactive”.
Still for that read-out and setting: the same measure for `Cc1ccccc1C(=O)Nc1cccc(OC(C)C)c1`: “inactive”; for `OCc1ccco1`: “inactive”; for `C=CCc1ccc(OC)cc1`: “inactive”.
On the same count and under the same terms, the same measure for `CCOC(=O)CP(=O)(OCC)OCC`: “inactive”.
Regarding `Oc1c(I)cc(I)cc1I`, the AC50 was 125 µM (active).
For `O=C(O)C(F)(F)C(F)(F)C(F)(F)C(F)(F)C(F)(F)C(F)(F)F`, the compound was called inactive.
Regarding `O=C(O)C(Cl)(Cl)Cl`, the compound was called inactive.
In the case of `CN(CCCC(=O)c1cccnc1)N=O`, the outcome was inactive.
Consider `CNC(=O)O/N=C/C(C)(C)S(C)=O` (stereo unspecified), for which the AC50 is 154 µM (active).
Turning to `CCCCCCCCSC(=O)Oc1cc(Cl)nnc1-c1ccccc1`, the outcome was inactive.
The same measure, in the same setting: the same measure for `O=C(O)Cc1ccccc1`: “inactive”.
On to `CCCCC(CC)CO[N+](=O)[O-]` (stereo unspecified), for which the compound was called inactive.
On to `CC(C)(C)c1cc(O)ccc1O`, for which the concentration at half-maximal activity (AC50) was 187 µM (active).
For the compound `COP(=S)(OC)Oc1c(Cl)cc(C)cc1Cl`, the outcome was inactive.
Same read-out and setting: to `Cc1cc(=O)[nH]o1` belongs “inactive”.
As to `COC[C@H](C)N(C(=O)CCl)c1c(C)csc1C`, the compound was classed as inactive.
As to `O=C(Nc1ccc2[nH]ccc2c1)c1cc2cc(F)ccc2n1Cc1cccc(F)c1`, the AC50 is 20.7 µM (active).
On to `CCOP(=S)(OCC)SCCS(=O)(=O)CC`, for which the compound was classed as inactive.
For the compound `O=C(OC1CCCCC1)c1ccccc1C(=O)OC1CCCCC1`, the outcome was inactive.
In the case of `O=Cc1cccc(Oc2ccccc2)c1`, the compound was classed as inactive.
Take `COc1ccc(OC)c(C=O)c1`: the call was inactive.
On to `C=C(C)C(=O)[O][Sn]([CH2]CCC)([CH2]CCC)[CH2]CCC`, for which the AC50 was 0.68 µM (active).
Take `OCC(O)CCl` (stereo unspecified): the outcome was inactive.
In the case of `O=C(O)C(F)(F)C(F)(F)C(F)(F)C(F)(F)C(F)(F)C(F)(F)C(F)(F)C(F)(F)C(F)(F)C(F)(F)F`, the concentration at half-maximal activity (AC50) was 14.9 µM (active) and the outcome was inactive.
Regarding `CCC(C)(C)c1ccc(O)c(C(C)(C)CC)c1`, the compound was classed as inactive.
As to `CCCCP(CCCC)CCCC`, the outcome was inactive.
Regarding `CCc1ccccc1N`, the compound was called inactive.
As to `Clc1ccc(COC(Cn2ccnc2)c2ccc(Cl)cc2Cl)cc1` (stereo unspecified), the outcome was inactive.
Still for that read-out and setting: to `CCC(C)c1cccc(C(C)CC)c1O` (stereo unspecified) belongs “inactive”.
Still for that read-out and setting: to `CC(=[OH+])/C=C(/C)[O-].CC(=[OH+])/C=C(/C)[O-].CC(=[OH+])/C=C(/C)[O-].[Fe]` belongs “inactive”.
`O=C1C2(Cl)C3(Cl)C4(Cl)C(Cl)(Cl)C5(Cl)C3(Cl)C1(Cl)C5(Cl)C24Cl` (stereo unspecified): the half-maximal activity concentration (AC50) was 16.7 µM (active) and the compound was classed as inactive.
